# Measurements published in PubChem BioAssay (NCI).
# This is part of a sample that, as a whole, favours compounds with a hit. Of some 79,000 tested, about 15% had one in any assay. Activity calls are given as the source filed them. Cut-off read from the data, not from the text of the source: active = growth inhibition above about 70%; inactive = the rest.
# Test: NCI Yeast Anticancer Drug Screen. Data for the mlh1 rad18 strain (AID 175)
# Conditions: S. cerevisiae mlh1 rad18 strain growth inhibition; at 50.0 µM; hits give high values
# In short: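 Inhibition values reflect reduced growth of mutant yeast versus vehicle-treated controls following compound exposure; the mutations affect DNA damage repair.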
row,Structure (SMILES),growth inhibition
1,C[C@]12CC[C@@H]3c4ccc(OCCCO)c([N+](=O)[O-])c4CC[C@H]3[C@@H]1CCC2=O,16% (inactive)
2,C=CC1CNCCC1CC(=O)OCC (stereo not drawn),-24.4% (inactive)
3,NC1=NS(=O)(=O)Nc2nc(-c3ccccc3)c(-c3ccccc3)nc21,7.3% (inactive)
4,COC(=O)C(/C(=N/N)C(=O)Nc1cccc(O)c1)c1nc2ccccc2[nH]c1=O (stereo not drawn),-34.4% (inactive)
5,NCCNc1ncnc2ccc(Cl)cc12,5.4% (inactive)
6,Fc1ccc(Cl)c2cccnc12,8.1% (inactive)
7,CC(C)=CC(=O)OC(C)(C)C,23.7% (inactive)
8,CC(=O)Oc1ccccc1C(OC(C)=O)OC(C)=O,34.4% (inactive)
